A selection: hits, their analogues and other compounds. The true share with any hit is near 2.4%.
Tb PGK inh: T. brucei PGK inhibition | P07378 | Potency, µM (series often up to 57.5 µM), without a hit: at the highest dose activity change, negative = inhibition, actives largely listed as inhibitors | 0.043% of 380,000 active | PGK/GAPDH coupled, Kinase-Glo luminescence, 60 min; note: % is set by controls: 0 for no effect and ±100 for the full control effect; nearly all actives have a fitted effect of over 60% in size
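Luminescent ATP detection (Kinase-Glo Plus) follows a 60-minute room-temperature incubation, with wells lacking PGK as controls. Buffer: 100 mM TEA (pH 7.6), 5 mM MgCl2, 0.01% Tween-20. Coupling enzyme GAPDH (100 nM final) supplies unstable 1,3-BPG in-well.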
Pol kappa inh: inhibitors of human DNA polymerase kappa; Potency, µM (series often up to 107 µM), for the others: at the top dose activity, negative = inhibition, usual class: inhibitors; purified Pol kappa, fluorescent DNA synthesis assay, 10 min; AID 588579; 0.53% of 400,000 active; Q9UBT6; note: % is set by controls: 0 for no effect and ±100 for the full control effect
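Readout: fluorescence, taken kinetically at 0 and 10 min. Conditions: 10 nM Pol kappa, 15 min RT compound preincubation, 50 nM substrate final. Controls: enzyme-free buffer wells.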
POLB inh: DNA polymerase beta (human) inhibition | P06746 | Pol beta primer extension/strand displacement, fluorescence kinetic | Potency, µM (top dose mostly 114 µM), for inactives: at the highest dose activity change, negative = inhibition, usual class: inhibitors | 1.3% of 340,000 active | AID 485314; note: % is set by controls: 0 for no effect and ±100 for the full control effect
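Human Pol beta at 10 nM; strand-displacement substrate 50 nM final. Compound exposure 15 min at room temperature before start, reaction 10 min at room temperature.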
FEN1 inhibitor: human FEN1 inhibition; Potency, µM (top dose mostly 114 µM), for inactives: at the top dose activity change, negative = inhibition, actives largely listed as inhibitors; 0.35% of 390,000 active; Recombinant FEN1 flap cleavage, fluorescence, 15 min; P39748; note: % is set by controls: 0 for no effect and ±100 for the full control effect; nearly all actives have a fitted effect of over 65% in size
Target sequence (P39748 whole entry, looked up): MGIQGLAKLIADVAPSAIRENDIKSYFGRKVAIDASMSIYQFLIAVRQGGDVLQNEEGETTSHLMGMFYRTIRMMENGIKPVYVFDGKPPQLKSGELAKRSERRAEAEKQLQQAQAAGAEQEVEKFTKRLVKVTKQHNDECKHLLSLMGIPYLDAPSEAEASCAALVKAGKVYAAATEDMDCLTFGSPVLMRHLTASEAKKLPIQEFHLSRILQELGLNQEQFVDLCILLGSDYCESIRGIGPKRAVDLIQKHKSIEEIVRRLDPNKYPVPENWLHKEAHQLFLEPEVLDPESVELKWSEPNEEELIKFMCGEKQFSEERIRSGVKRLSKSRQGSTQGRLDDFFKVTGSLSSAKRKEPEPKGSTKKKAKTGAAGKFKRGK
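Reaction started by adding substrate (50 nM final) to 10 nM enzyme after 15 min room-temperature compound preincubation. Reads at 0 and 15 min, with data normalized and fitted to a four-parameter Hill equation.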
POLH inh: blocks human DNA polymerase eta activity; Q9Y253; Potency, µM (highest dose often 114 µM), inactives show at the top dose activity change, negative = inhibition, usual class: inhibitors; AID 588591; recombinant Pol eta, fluorescent DNA replication assay; 1.2% of 390,000 active; note: % is set by controls: 0 for no effect and ±100 for the full control effect
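Pol eta at 10 nM preincubated with compounds 15 min at room temperature; reaction started with fluorescent substrate (50 nM final) and read kinetically at 0 and 10 min.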
POLI inh: inhibitors of human DNA polymerase iota; Q9UNA4; AID 588590; Potency, µM (series often up to 115 µM), for inactives: top-dose activity, negative = inhibition, usual class: inhibitors; Pol iota fluorescent replication assay, 10 min; 1% of 390,000 active
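Pol iota at 10 nM preincubated 15 min with compounds at room temperature; reaction started with fluorescent substrate, 50 nM final. Fluorescence read kinetically at 0 and 10 min; buffer-only wells as negative control.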
Active calls of the source: *; i = inactive; ? = inconclusive; nt = not tested or not shown; ! = a repeat was not active; [ ] = remark or other dose. Calls come from the whole dose curve; as a rule, active = well fitted curve in the direction sought with a large enough effect; inconclusive = small, poorly fitted or top-dose-only effect, or another doubt; inactive = no such curve, though single readings can be large; an effect the other way counts as inactive or inconclusive. Potency is the fitted concentration of half-maximal effect.

SMILES	Tb PGK inh	Pol kappa inh	POLB inh	FEN1 inhibitor	POLH inh	POLI inh
N#Cc1ccc(S(=O)(=O)N2CCN(c3nc(-c4ccccc4)nc4ccccc34)CC2)cc1	nt	6%	nt	17%	nt	1%
CC(=O)c1ccccc1OCC(O)CN1CCN(CCN2C(=O)c3cccc4cccc(c34)C2=O)CC1 (configuration not stated)	2%	-15%	40µM*	?	-1%	23%
COc1cc(/C=C(/C#N)C(=O)Nc2ccccc2)ccc1OCc1ccc(C(=O)O)cc1	-1%	-4%	-4%	?	79µM*	0%
COc1ccc(CCNC(=O)c2cc3c(=O)n4ccccc4nc3n(C3CCCCC3)c2=N)cc1OC	0%	-7%	25µM*	?	-23%	-14%
O=S(=O)(NC1=NCCCCC1)c1ccc2sc(NS(=O)(=O)c3ccc4ccccc4c3)nc2c1	1%	-20%	1%	-6%	?	11µM*
COC(=O)c1sccc1S(=O)(=O)N(CC(=O)NCc1ccccc1)c1ccc(C)cc1	-3%	0%	-2%	-1%	-15%	20%
C/C(=C\c1ccc(C(=O)O)cc1)c1ccc2c(c1)C(C)(C)CCC2(C)C	1%	?	?	-16%	?	32µM*!
CCCCNC(=O)CSc1nnc(C)c2c(C)n(-c3ccccc3)nc12	i	10%	13%	17%	4%	-10%
COc1cc2c(NC3CCN(C)CC3)nc(N3CCCN(C)CC3)nc2cc1OCc1ccccc1	nt	-7%	nt	22µM*	nt	-1%
CCOc1ccc(N2C(=O)c3cccnc3C2Nc2ccc(Cl)cc2)cc1 (configuration not stated)	i	2%	7%	6%	-6%	?
Cn1cccc1CC(=O)N/N=C\c1ccccc1	-4%	-6%	0%	5%	2%	?
O=S(=O)(Nc1nc(-c2sccc2Cl)cs1)c1cc(Cl)ccc1Cl	-19%	-19%	32µM*	-33%	?	?
COc1ccc(CCNC(=O)c2cc3c(=O)n4ccccc4nc3n(C3CCCCC3)c2=N)cc1	i	2%	0%	-19%	-11%	17%
O=C(CN1CCCCC1)Nc1nnc(-c2ccc([N+](=O)[O-])cc2)s1	-5%	-12%	8%	2%	18µM*	-23%
O=c1cc(CN2CCN(c3ccc(O)cc3)CC2)nc2scc(-c3ccccc3)n12	-11%	-20%	11µM*	7%	-18%	?
C/C=C\C=C/C(=O)Nc1cccc(C2=NOC3(C2)C[C@@H](C(N)=O)N(C(=O)/C=C/CC)C3)c1 (some centres not stated)	4%	?	5%	-14%	22µM*	28µM*
NC(=S)c1ccc[n+]([C@@H]2O[C@@H](COP(=O)([O-])OP(=O)(O)OC[C@H]3O[C@@H](n4cnc5c(N)ncnc54)[C@H](OP(=O)(O)O)[C@@H]3O)C(O)C2O)c1 (some centres not stated)	nt	3%[60.1 µM]	nt	nt	nt	nt
COc1ccc(C(=O)O)cc1NC(=S)NC(=O)c1ccc(-c2ccc(Cl)cc2)o1	-16%	-16%	-2%	-20%	20µM*	?
O=[N+]([O-])c1ccc(Cl)c(-c2ccc(/C=N/n3cnnc3)o2)c1	-16%	?	25µM*	-24%	?	?
O=C(COC(=O)C12CC3CC(CC(O)(C3)C1)C2)NCc1ccco1	nt	0%	nt	17%	nt	-10%
Cc1ccc(CNC(=O)c2sc3nc(-c4ccccc4)cn3c2C)cc1	-2%	-2%[60.1 µM]	-3%	89µM*	-15%	8%
COc1ccccc1/C=C1\C=Cc2ccccc21	nt	0%	nt	-20%	nt	?
CN(C)c1ccc(C=c2c3cc(O)ccc3n3c2cc(-c2ccccc2)[n+]3C)cc1	i	?	nt	7.9µM*	?	50µM*
O=C(COc1ccc(/C=C\[N+](=O)[O-])cc1)N1CCOCC1	3%	-20%	-24%	20%	32µM*	32µM*
O=C(O)c1ccc(-c2nc3ccccc3s2)o1	-4%	7%	-17%	-2%	26%	?
SMILES	Tb PGK inh	Pol kappa inh	POLB inh	FEN1 inhibitor	POLH inh	POLI inh
CCCC1=C/C(=C/c2ccc(-c3ccccc3OC)o2)C(=O)O1	-1%	-38%	?	7%	25µM*	?
Cc1c(N=C2N=C(NC(=O)c3ccc(F)cc3)c3ccccc32)c(=O)n(-c2ccccc2)n1C	i	13µM*	-3%	13%	?	?
COC(=O)CCCC1=CC2=CC(=O)C(C)(OC(=O)c3cccs3)C(=O)C2=CN1Cc1ccc2c(c1)OCO2 (configuration not stated)	-9%	-35%	50µM*	1%	?	32µM*
CCN(CC)CCNC(=O)c1ccc2c(=O)n3nc(Nc4ccccc4OC)sc3nc2c1	i	1%	-24%	?	?	6%
Cc1ccc(C(c2c(O)nc3n(c2=O)CCS3)c2c(O)nc3n(c2=O)CCS3)cc1	-1%	-34%	35%	-4%	-13%	?
COc1ncc2nc(-c3cn(C)c4ccccc34)c(=O)n(CCc3ccccc3)c2n1	nt	4%[60.1 µM]	nt	nt	nt	nt
O=C(CCl)Nc1nc(-c2ccco2)c(-c2ccco2)s1	-4%	-32%	?	-7%	13µM*	?
CC1=C(C(=O)Nc2ccc(C)cc2C)C(c2ccc(O)cc2)n2nnnc2N1 (configuration not stated)	-6%	-15%	18%	19%	-15%	-4%
O=C(CSc1nnc(NC(=O)C2CC(=O)N(c3ccccc3)C2)s1)NCC1CCCO1 (configuration not stated)	13%	-7%	66%	3%	-26%	2%
COc1ccccc1/C=N/NC(=O)c1ccc(NC(=O)c2cccc([N+](=O)[O-])c2)cc1	nt	nt	3%	nt	nt	nt
N=c1c(S(=O)(=O)c2ccc(Cl)cc2)cc2c(=O)n3ccccc3nc2n1Cc1ccco1	-3%	9%	8.9µM*	1%	?	?
O=C(CN1C(=O)c2ccccc2S1(=O)=O)Nc1cc(S(=O)(=O)N2CCOCC2)ccc1N1CCOCC1	nt	-13%	nt	11%	nt	-5%
O=C1C2C3C=CC(C3)C2C(=O)N1c1ncn[nH]1 (configuration not stated)	?	-12%	40µM*	4%	?	?
CCCCc1ccc(CC(=O)NO)cc1	nt	-17%	nt	-9%	nt	14%

Screening results deposited in PubChem BioAssay by National Center for Advancing Translational Sciences (NCATS).
